Test results: PubChem BioAssay
Active and inactive are the calls of the source.

Columns and labels:
[1] = E. coli DRC41 culture turbidity changes, primary screen, E. coli filamentation inducer project, strain DRC41, OD650, 48 h (AID 1152);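 further: E. coli MC1000 strain DRC41 lacking acrAB efflux pump and sulA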; conditions: E. coli DRC41 (acrAB sulA), higher = more signal, called active from +8 up or from −8 down
[2] = small-molecule binders of probe aLefty1, primary screen, biochemical, small-molecule microarray, 635/667 nm fluorescence (AID 1153); conditions: higher = more signal;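 further: score merges spot fluorescence with signal-to-noise ratio from the scanned slide images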
[3] = PSAC antagonists in infected red cells, primary screen, cell-based, P. falciparum Indochina, OD700, 1 h (AID 1154); conditions: P. falciparum Indochina infected RBC osmotic lysis, higher = more signal, called active from +8 up or from −8 down
[4] = PSAC antagonists in infected red cells, primary screen, cell-based, P. falciparum Indochina, OD700, 2 h (AID 1155);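 further: lysis reports solute entry through the parasite surface anion channel PSAC; channel blockers reduce lysis of infected cells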; conditions: P. falciparum Indochina infected erythrocytes, osmotic lysis OD700; higher = more signal, called active from +8 up or from −8 down
[5] = osmotic lysis modulators in infected erythrocytes, primary screen, PSAC antagonist project, cell-based, P. falciparum Indochina, OD700, 3 h (AID 1156); conditions: higher = more signal, called active from +8 up or from −8 down
[6] = PSAC antagonists in infected red cells, primary screen, cell-based, P. falciparum Indochina, OD700, 18 h (AID 1157); conditions: P. falciparum Indochina infected erythrocytes, osmotic lysis OD700, 18 h; higher = more signal, called active from +8 up or from −8 down
[7] = modulators of S6 phosphorylation in cells, primary screen, cell-based, A549, cytoblot, luminescence, serum-stimulated (AID 1158); conditions: A549 phospho-S6 cytoblot, 5 h, higher = more signal;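 further: serum-stimulated A549 lung adenocarcinoma cells; signal is phosphorylated S6 detected by cytoblot immunostaining with HRP secondary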
[8] = biological target: NADPH oxidase 2 (Homo sapiens) (UniProt P04839); assay: NOX2-dependent H2O2 signal modulators, primary screen, NOX inhibitor project, cell-based, HEK293-NOX2, PMA-stimulated, Amplex Red fluorescence (AID 1159); conditions: 45 min, higher = more signal, called active from +8 up or from −8 down; further: test concentration not given here
Sequence of NADPH oxidase 2 (Homo sapiens) (P04839 whole entry, looked up): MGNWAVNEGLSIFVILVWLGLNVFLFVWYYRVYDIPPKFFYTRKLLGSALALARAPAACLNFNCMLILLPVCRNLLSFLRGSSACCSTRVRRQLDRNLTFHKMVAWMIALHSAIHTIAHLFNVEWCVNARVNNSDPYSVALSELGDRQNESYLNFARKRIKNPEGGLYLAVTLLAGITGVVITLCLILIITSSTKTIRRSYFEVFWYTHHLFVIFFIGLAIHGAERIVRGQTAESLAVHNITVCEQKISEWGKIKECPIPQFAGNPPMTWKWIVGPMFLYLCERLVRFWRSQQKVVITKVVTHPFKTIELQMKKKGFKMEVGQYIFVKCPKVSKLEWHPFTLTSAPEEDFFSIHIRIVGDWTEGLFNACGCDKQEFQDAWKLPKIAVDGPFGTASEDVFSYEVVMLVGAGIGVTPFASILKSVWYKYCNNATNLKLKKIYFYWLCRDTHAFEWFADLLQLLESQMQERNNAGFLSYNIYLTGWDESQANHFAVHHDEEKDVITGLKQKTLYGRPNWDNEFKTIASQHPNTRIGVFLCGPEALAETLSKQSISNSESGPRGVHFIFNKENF

[9] = biological target: NADPH oxidase 4 (Homo sapiens) (UniProt Q9NPH5); assay: NOX4-dependent H2O2 signal modulators, primary screen, NOX inhibitor project, cell-based, HEK293-NOX4, tetracycline-induced, Amplex Red fluorescence (AID 1160); conditions: 45 min, higher = more signal, called active from +8 up or from −8 down
Sequence of NADPH oxidase 4 (Homo sapiens) (Q9NPH5 whole entry, looked up): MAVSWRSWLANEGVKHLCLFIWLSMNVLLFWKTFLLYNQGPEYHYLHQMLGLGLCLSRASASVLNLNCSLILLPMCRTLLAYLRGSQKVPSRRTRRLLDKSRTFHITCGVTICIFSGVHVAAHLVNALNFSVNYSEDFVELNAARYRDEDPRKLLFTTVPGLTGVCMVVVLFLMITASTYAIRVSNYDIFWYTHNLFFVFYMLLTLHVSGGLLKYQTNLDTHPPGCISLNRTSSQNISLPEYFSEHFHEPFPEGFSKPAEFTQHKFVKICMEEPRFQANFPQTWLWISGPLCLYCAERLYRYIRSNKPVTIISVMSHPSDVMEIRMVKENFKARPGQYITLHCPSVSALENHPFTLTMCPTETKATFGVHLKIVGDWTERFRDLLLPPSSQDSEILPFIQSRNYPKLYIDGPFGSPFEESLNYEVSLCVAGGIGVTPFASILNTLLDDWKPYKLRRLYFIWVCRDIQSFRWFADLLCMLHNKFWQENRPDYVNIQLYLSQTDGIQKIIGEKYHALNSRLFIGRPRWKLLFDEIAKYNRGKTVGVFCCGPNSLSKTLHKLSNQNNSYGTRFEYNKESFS

[10] = biological target: NADPH oxidase 5 (Homo sapiens) (UniProt Q96PH1); assay: NOX5-dependent H2O2 signal modulators, primary screen, NOX inhibitor project, cell-based, HEK293-NOX5, Amplex Red fluorescence (AID 1161); conditions: HEK293-NOX5, ionomycin, 45 min, higher = more signal
Sequence of NADPH oxidase 5 (Homo sapiens) (Q96PH1 whole entry, looked up): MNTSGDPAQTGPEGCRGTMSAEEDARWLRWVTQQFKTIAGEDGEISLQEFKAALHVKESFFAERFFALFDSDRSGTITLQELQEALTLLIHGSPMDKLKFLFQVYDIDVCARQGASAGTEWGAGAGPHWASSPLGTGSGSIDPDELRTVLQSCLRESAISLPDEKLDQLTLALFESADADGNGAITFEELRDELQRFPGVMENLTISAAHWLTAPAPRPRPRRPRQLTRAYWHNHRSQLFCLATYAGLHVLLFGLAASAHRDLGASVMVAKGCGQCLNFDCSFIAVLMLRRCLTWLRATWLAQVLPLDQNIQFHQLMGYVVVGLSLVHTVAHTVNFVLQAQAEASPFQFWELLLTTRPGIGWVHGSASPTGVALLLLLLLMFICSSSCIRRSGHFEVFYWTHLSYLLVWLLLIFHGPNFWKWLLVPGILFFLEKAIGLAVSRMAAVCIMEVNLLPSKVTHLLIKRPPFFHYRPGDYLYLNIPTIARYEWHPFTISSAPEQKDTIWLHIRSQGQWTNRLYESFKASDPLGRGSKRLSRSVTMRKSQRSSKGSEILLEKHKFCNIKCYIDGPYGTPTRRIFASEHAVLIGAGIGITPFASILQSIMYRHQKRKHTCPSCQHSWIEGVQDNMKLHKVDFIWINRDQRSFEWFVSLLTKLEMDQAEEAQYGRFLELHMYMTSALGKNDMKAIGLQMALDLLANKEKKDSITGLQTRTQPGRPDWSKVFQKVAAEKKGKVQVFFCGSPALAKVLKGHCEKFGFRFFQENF

[11] = A549 cell viability effects, profiling panel, calcein-AM fluorescence, 48 h, basal (AID 1162); conditions: higher = more signal; further: test concentration not given here
[12] = adipocyte viability effects, profiling panel, cell-based, 3T3-L1 adipocytes, calcein-AM fluorescence, 48 h, basal (AID 1163); conditions: 3T3-L1 adipocytes viability, higher = more signal; further: test concentration not given here
[13] = HepG2 cell viability effects, profiling panel, calcein-AM fluorescence, 48 h, basal (AID 1164); conditions: higher = more signal; further: test concentration not given here
[14] = MM1S cell viability effects, profiling panel, calcein-AM fluorescence, 48 h, basal (AID 1165); conditions: higher = more signal;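 further: viability of MM1S multiple myeloma cells under basal unstimulated conditions; test concentration not given here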
[15] = basal RPMI8226 viability, no added stimulus, profiling panel, cell-based, calcein-AM fluorescence, 48 h, PK04 Diversity Set (AID 1166); conditions: RPMI8226 myeloma viability, higher = more signal;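 further: cells grown under basal conditions without added stimulus; test concentration not given here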
[16] = basal HepG2 mitochondrial membrane potential changes, profiling panel, cell-based, JC-1 fluorescence, 24 h, 100 nL compound (AID 1167); conditions: higher = more signal; further: test concentration not given here
[17] = basal 3T3-L1 adipocyte mitochondrial potential changes, profiling panel, cell-based, JC-1 fluorescence, 3T3-L1 adipocytes, 24 h, 100 nL compound (AID 1168); conditions: JC-1 mitochondrial fluorescence, higher = more signal, called active from +8 up or from −8 down; further: test concentration not given here
[18] = basal RPMI8226 mitochondrial membrane potential changes, profiling panel, cell-based, JC-1 fluorescence, 24 h, 100 nL compound (AID 1169); conditions: RPMI8226 myeloma, JC-1 mitochondrial potential fluorescence, higher = more signal; further: test concentration not given here
[19] = basal MM1S mitochondrial membrane potential changes, profiling panel, cell-based, JC-1 fluorescence, 24 h, 100 nL compound (AID 1170); conditions: higher = more signal; further: test concentration not given here
[20] = A549 lung cancer cell viability effects, profiling panel, resazurin fluorescence, 24 h, PK04 Diversity Set (AID 1171); conditions: higher = more signal, called active from +8 up or from −8 down; further: test concentration not given here

| SMILES | z-score [1] | composite z-score [2] | z-score [3] | z-score [4] | z-score [5] | z-score [6] | z-score [7] | z-score [8] | z-score [9] | z-score [10] | z-score [11] | z-score [12] | z-score [13] | z-score [14] | z-score [15] | z-score [16] | z-score [17] | z-score [18] | z-score [19] | z-score [20] |
| --- | --- | --- | --- | --- | --- | --- | --- | --- | --- | --- | --- | --- | --- | --- | --- | --- | --- | --- | --- | --- |
| CCCC=C(CCC)[C@@H](NC(=O)c1ccc(C(=O)OC)cc1)c1ccc(C(=O)OC)cc1 | -1.99 (inactive) | 0.211 | 0.67 (inactive) | 0.409 (inactive) | 1.33 (inactive) | 0.618 (inactive) | -0.574 | -0.542 (inactive) | -3.29 (inactive) | 1.5 | -1.48 | -0.454 | -1.54 | -1 | -1.59 | -0.261 | -1.28 (inactive) | -0.342 | -1.15 | 0.69 (inactive) |
| CN1C(=O)C2C=CC(C(O)c3ccc([N+](=O)[O-])cc3)N(Nc3ccccc3)C2C1=O (stereo not given) | -1.93 (inactive) | 0.658 | 1.98 (inactive) | 1.36 (inactive) | 2.88 (inactive) | 1.44 (inactive) | -1.06 | -1.45 (inactive) | -5.03 (inactive) | -3.26 | -1.06 | -1.33 | -0.581 | 0.13 | -0.772 | -1.05 | -1.92 (inactive) | -0.199 | -0.522 | -1.36 (inactive) |
| COc1cc(Cc2cc3c(c(CCc4ccccc4)n2)[Si](C(C)C)(C(C)C)O[C@H]3c2ccccc2)cc(OC)c1OC | -1.77 (inactive) | 0.101 | -0.436 (inactive) | 0.356 (inactive) | -3.89 (inactive) | 0.0416 (inactive) | -0.557 | 1.25 (inactive) | -2.98 (inactive) | -3.87 | -4.59 | -0.515 | -3.15 | -3.14 | -3.71 | -3.44 | 0.0754 (inactive) | -0.548 | -0.663 | -1.24 (inactive) |
| CCCCC=C[C@@H](NC(=O)C(C)(C)C)c1ccccc1 | -2.16 (inactive) | 0.181 | 2.28 (inactive) | 1.43 (inactive) | -1.46 (inactive) | 1.45 (inactive) | -0.553 | -0.312 (inactive) | -2.16 (inactive) | 1.63 | -2.66 | -0.688 | -5.19 | -3.26 | -4.72 | -4.78 | -0.576 (inactive) | -0.895 | -2.82 | -0.938 (inactive) |
| Cc1cccc([C@H]2C[C@H]3C(Br)=C[C@@]2(CO)C(=O)[C@]32CO2)c1 | -0.269 (inactive) | 0.0509 | -0.131 (inactive) | 0.27 (inactive) | -0.759 (inactive) | -0.063 (inactive) | -0.71 | 0.26 (inactive) | 0.711 (inactive) | -0.0286 | -0.602 | 0.0875 | -0.729 | -2.43 | -0.551 | -2.11 | -0.0495 (inactive) | -0.0551 | -0.876 | 0.393 (inactive) |
| COc1ccc(C(O)C2C=CC3C(=O)N(C)C(=O)C3N2Nc2ccccc2)cc1 (stereo not given) | -0.485 (inactive) | 0.211 | 0.929 (inactive) | 0.865 (inactive) | 0.213 (inactive) | 0.973 (inactive) | -0.423 | -1.26 (inactive) | -2.67 (inactive) | -1.96 | -1.12 | -0.221 | -0.393 | 0.291 | -0.301 | -1.27 | -0.0635 (inactive) | -0.176 | -0.153 | -1.27 (inactive) |
| COC(=O)[C@@]1(Cc2ccc(F)cc2)[C@H]2c3cc(C(=O)N4CCCC4)n(Cc4ccc(C(F)(F)F)nc4)c3C[C@H]2CN1C(=O)c1ccccc1 | -0.984 (inactive) | 0.93 | 2.37 (inactive) | 0.229 (inactive) | 2.16 (inactive) | 0.716 (inactive) | -0.186 | 0.0745 (inactive) | 0.488 (inactive) | -2.46 | -0.29 | 0.585 | -1.06 | -2.08 | -1.37 | 1.69 | -0.439 (inactive) | -0.799 | -0.873 | 0.052 (inactive) |
